Assay outcomes (PubChem BioAssay)
Compounds with a hit are over-represented: about 4.8% of the library has one in this group of screens.
DRD3 agonist: activates the human D3 dopamine receptor; P35462; 410,000 compounds, 0.58% hits; D3R DiscoveRx beta-arrestin cells, luminescence, 90 min; max activation, %; in the data active means max activation above about 30%; further: 0% is about no effect
Target sequence (P35462 whole entry, looked up): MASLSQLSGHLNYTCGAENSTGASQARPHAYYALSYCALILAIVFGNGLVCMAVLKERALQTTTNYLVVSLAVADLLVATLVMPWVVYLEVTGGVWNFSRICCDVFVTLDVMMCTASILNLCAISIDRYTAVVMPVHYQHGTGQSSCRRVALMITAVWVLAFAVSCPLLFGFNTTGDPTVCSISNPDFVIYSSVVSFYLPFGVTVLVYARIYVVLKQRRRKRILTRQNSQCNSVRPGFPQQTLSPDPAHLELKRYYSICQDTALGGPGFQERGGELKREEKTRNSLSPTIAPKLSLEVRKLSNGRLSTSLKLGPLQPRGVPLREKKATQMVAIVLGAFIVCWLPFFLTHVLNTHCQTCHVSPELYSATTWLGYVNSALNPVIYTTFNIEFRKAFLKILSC
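Agonist mode: compounds and dopamine controls were applied to plated cells for 90 min at 37 degrees C after an overnight attachment at 1500 cells/well. Luminescent read-out followed 30 - 60 minutes at room temperature with DiscoveRx detection reagent.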
TGFb inhibitor: blocks TGF-b signaling. Potency, µM (series often up to 46.1 µM), for inactives: top-dose activity, negative = inhibition, hits mostly inhibitors. AID 588855. HepG2 CAGA-GFP TGF-b/SMAD3 reporter, GFP fluorescence, 18 h; TGF-beta stimulated, 500 pg/mL final. 410,000 compounds, 1.2% hits; further: potency means the concentration at half of the fitted maximal effect; on the % scale 0 is the no-effect control and ±100 the full control effect; nearly all actives have a fitted effect of over 65% in size
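Inhibition was scored as loss of TGF-beta-induced (500 pg/mL final, 18 hours, 37 degrees C) GFP in HEPG2 cells carrying a CAGA-GFP reporter, in DMEM with 1% FBS. Well GFP was summed per cell; Activity was normalised to unstimulated and stimulated DMSO wells, then concentration-response fitting.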
DRD3 antagonist: antagonists of human D3 dopamine receptor | D3R cells, DiscoveRx beta-arrestin luminescence, antagonist mode; stronger effect = lower value | 360,000 compounds, 2.5% hits | AID 652054 | max response, negative = inhibition, %; in the data active means max response below about -50%; inconclusive means no clear call, values can overlap the other calls; further: on the % scale 0 is the no-effect control and ±100 the full control effect
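Cells expressing the human receptor were seeded at 1500 cells/well, incubated overnight at 37 degrees C in 5% CO2, then exposed to library compounds with dopamine controls for 90 minutes at 37 degrees C before luminescent detection.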
ATXN2 expr inh: ATXN2 expression inhibition | HEK-293 ATXN2-luciferase reporter, luminescence, 24 h | Potency, µM (doses to about 57 µM), inactives show at the highest dose activity change, negative = inhibition, hits mostly inhibitors | 360,000 compounds, 0.72% hits | AID 1745845; further: potency means the concentration at half of the fitted maximal effect; on the % scale 0 is the no-effect control and ±100 the full control effect; nearly all actives have a fitted effect of over 55% in size
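qHTS (up to 57 uM final) was run with 24 h compound exposure of reporter cells at 37 °C. Each well was multiplexed: SteadyGlo luminescence measured ATXN2-luciferase expression after a fluorogenic Gly-Phe-AFC viability readout (25 uM final).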
S2 tox: reduces viability in counter-screen for ATXN expression inhibitors; S2 cells (HEK-293 line with an ATXN2-luciferase reporter) viability, CellTiter-Fluor protease fluorescence, 24 h; 400,000 compounds, 0.49% hits; AID 651635; Potency, µM (highest dose often 56.7 µM), hits mostly cytotoxic; further: potency means the concentration at half of the fitted maximal effect; nearly all actives have a fitted effect of over 40% in size
HepG2 viability: HepG2 cytotoxicity, counter-screen for TGF-b inhibitors. Potency, µM (highest dose often 46.1 µM), for the others: at the top dose activity change, negative = cytotoxicity, actives largely listed as cytotoxic. HepG2 CAGA-GFP viability, ATP luminescence, 18 h. 410,000 compounds, 0.76% hits. AID 588856; further: potency means the concentration at half of the fitted maximal effect
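HepG2 CAGA-GFP cells (1000/well, DMEM with 1% FBS) received compound, then TGF-beta at 500 pg/mL final, and were incubated 18 hours at 37 degrees C. Viability was read by CellTiter-Glo luminescence. Media-only wells were set as complete cell-killing and DMSO as no toxicity.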
The depositor's hits bear a star; ! = not active in a repeat. Unless noted, the call rests on the fitted dose curve; in most records, active means well fitted curve in the direction sought with a large enough effect; inconclusive means small, poorly fitted or top-dose-only effect, or another doubt; inactive means no such curve, though single readings can be large; an effect the other way counts as inactive or inconclusive.

For CCCCc1oc2ccccc2c1C(=O)c1cc(I)c(OCCN(CC)CC)c(I)c1 the results were TGFb inhibitor 21%, ATXN2 expr inh 28µM*! and HepG2 viability -35%.
For Oc1c(I)cc(Cl)c2cccnc12 the results were DRD3 agonist -93, TGFb inhibitor 16µM*, DRD3 antagonist -71*, ATXN2 expr inh 32µM*!, S2 tox inconclusive and HepG2 viability -17%.
Screening COc1ccccc1C1CN(Cc2cccc3c2OCO3)Cc2ccccc2O1 (configuration not stated) returned S2 tox inactive.
For CCC(=O)OC(OP(=O)(CCCCc1ccccc1)CC(=O)N1C[C@H](C2CCCCC2)C[C@H]1C(=O)O)C(C)C (some centres not stated) the results were DRD3 agonist 12.
`Cc1cnc(C)c(-c2cc(F)cc3c2OC(CNC(=O)CN2CCCC2)C3)n1` (configuration not stated) gave S2 tox inactive.
Screening COc1ccc(S(=O)(=O)N2CCCCCC2)cc1C(=O)N(C)Cc1c(F)cccc1Cl returned DRD3 agonist 1, TGFb inhibitor -3%, DRD3 antagonist 13, ATXN2 expr inh 4%, S2 tox inactive and HepG2 viability -4%.
For COc1ccccc1CNC(=O)C1(C)CCN1C(=O)C1(c2ccccc2)CC1 (configuration not stated) the results were DRD3 agonist -3, TGFb inhibitor -12%, DRD3 antagonist -58*, ATXN2 expr inh -2%, S2 tox inactive and HepG2 viability -12%.
CCOc1ccc(/C=C/C(=O)N(CC)CC(=O)Nc2ccc3c(c2)OCCO3)cc1OC was read as DRD3 agonist -7, TGFb inhibitor -9%, DRD3 antagonist 1, ATXN2 expr inh -7%, S2 tox inconclusive and HepG2 viability 7%.
For CCOc1ccc2nc(N(CCN(C)C)C(=O)c3cc4ccccc4cc3OC)sc2c1 the results were DRD3 agonist -6, TGFb inhibitor inconclusive, DRD3 antagonist inconclusive, S2 tox inconclusive and HepG2 viability -18%.
For O=C(c1cnn2c(C(F)F)cc(-c3ccccc3)nc12)N1CCN(Cc2ccc3c(c2)OCO3)CC1 the results were DRD3 agonist -12, TGFb inhibitor inconclusive, DRD3 antagonist -75*, ATXN2 expr inh -10%, S2 tox inactive and HepG2 viability 0%.
`C/C(=N\NS(=O)(=O)c1ccc(Cl)c([N+](=O)[O-])c1)c1ccc(C)o1` gave DRD3 agonist 7, TGFb inhibitor 8%, DRD3 antagonist -70*, ATXN2 expr inh 3%, S2 tox inactive and HepG2 viability -1%.
CC1(C)CC(=O)C=C(c2ccc(Oc3ccccc3)cc2)C1=O was read as DRD3 agonist 1, TGFb inhibitor -11%, DRD3 antagonist 1, ATXN2 expr inh 11%, S2 tox inconclusive and HepG2 viability -32%.
For Cn1c(=O)c2c(-c3ccc(Br)cc3)n(CCc3ccccc3)cc2n(C)c1=O the results were DRD3 agonist 1, TGFb inhibitor 10µM*, ATXN2 expr inh inconclusive, S2 tox inconclusive and HepG2 viability -54%.
For CCOc1ccc(CN2CCN(Cc3ccc4c(c3)c3ccccc3n4CC)CC2)cc1 the results were DRD3 agonist -13, TGFb inhibitor 10µM* and HepG2 viability -76%.
COc1ccc(N2CCN(CC(O)c3c[nH]c4ccc(OC)cc34)CC2C)cc1 (configuration not stated) was read as DRD3 agonist -4, TGFb inhibitor 4%, DRD3 antagonist 0, ATXN2 expr inh inconclusive, S2 tox inactive and HepG2 viability -13%.
Fc1cccc(CN2CCN3CCCC3C2C2CCCCC2)c1 (configuration not stated) was read as DRD3 agonist -26, TGFb inhibitor 46%, DRD3 antagonist inconclusive, ATXN2 expr inh -35%, S2 tox inactive and HepG2 viability -51%.
Screening CC1(C)CC(=O)c2c(C(F)(F)F)nn(-c3ccc(C(N)=O)c(NC4CCC(OC(=O)CN)CC4)c3)c2C1 (configuration not stated) returned ATXN2 expr inh 0.22µM*.
Screening COC(=O)C1CCN(Cc2ccc3c(c2)CN(C(=O)c2sc(C)nc2C)CCO3)CC1 returned S2 tox inactive.
For O=C(NCCN1CCN(c2ccccc2)CC1)c1cccn2c(=O)c3ccccc3nc12 the results were DRD3 agonist 0, TGFb inhibitor 0%, DRD3 antagonist 10, ATXN2 expr inh -3%, S2 tox inactive and HepG2 viability 3%.
CCc1nn2c(=O)cc(COC(=O)CNC(=O)c3ccccc3)nc2s1 was read as DRD3 agonist -3, TGFb inhibitor -40%, ATXN2 expr inh 4%, S2 tox inactive and HepG2 viability -16%.
Screening COCCn1c(C)cc(C2=NNC(=NC3CC3)SC2)c1C returned DRD3 agonist 0, TGFb inhibitor 8%, DRD3 antagonist 4, ATXN2 expr inh 0.21µM*, S2 tox inconclusive and HepG2 viability 10µM*.
Screening COc1ccccc1N1CCN(CCCCN2C(=O)C3CCCN3C2=O)CC1 (configuration not stated) returned DRD3 agonist -18, TGFb inhibitor 3%, DRD3 antagonist -87*, ATXN2 expr inh -10%, S2 tox inactive and HepG2 viability -4%.
Screening C[C@@H](C(=O)Nc1ccc2ccccc2c1)[C@@H]1C[C@@]1(C)[C@@H](NC(=O)c1ccccc1)c1ccccc1 returned DRD3 agonist -14, TGFb inhibitor 16%, DRD3 antagonist 0, ATXN2 expr inh 10%, S2 tox inactive and HepG2 viability 10%.
`CCOc1c2ccc(C(=O)NCc3ccc4c(c3)OCO4)cc2nn1CC` gave DRD3 agonist 13, TGFb inhibitor inconclusive, DRD3 antagonist -52*, ATXN2 expr inh -5%, S2 tox inactive and HepG2 viability -33%.
`COc1ccc(N2CCN(c3cc(C)c4ccc(C)cc4n3)CC2)cc1` gave DRD3 agonist -11, TGFb inhibitor 10%, DRD3 antagonist -4, ATXN2 expr inh -32%, S2 tox inactive and HepG2 viability -4%.
Screening O=C(O)CCSc1ncnc2sc(-c3ccccc3)cc12 returned DRD3 agonist 15, TGFb inhibitor 16%, DRD3 antagonist 1, ATXN2 expr inh 2µM*, S2 tox inactive and HepG2 viability -16%.
C=CCOc1ccc(C2C(C(=O)c3cccs3)=C(O)C(=O)N2c2nnc(C)s2)cc1 (configuration not stated) was read as DRD3 agonist -13, TGFb inhibitor 37%, DRD3 antagonist -63*, ATXN2 expr inh 26%, S2 tox inactive and HepG2 viability 0%.
For CC(C)NCCOCCSc1ccc(Cl)cc1 the results were DRD3 agonist -9, TGFb inhibitor 3%, DRD3 antagonist -84*, ATXN2 expr inh -16%, S2 tox inactive and HepG2 viability -21%.
